Only some compounds are listed: those with a hit (about 2.7% of all), similar ones and a draw of the others.
eIF4E-4G inh: blocks eIF4E binding to eIF4G; actives 0.37% (n = 220,000); TR-FRET eIF4E-eIF4GI(517-606) binding, 2 h; inhibition, % at 21.7 µM; P63073+Q04637;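 active = inhibition above about 30%, limit read from the data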;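 also: 0% = full FRET control wells and 100% = background wells lacking eIF4GI fragment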
Pf gamet viab: inhibitors of late stage P. falciparum gametocyte viability; AID 743093; P. falciparum stage V gametocytes, ATP luminescence, 24 h; inhibition, % at 10.9 µM; actives 0.065% (n = 150,000);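 active = inhibition above the mean plus 3 SD of compounds within the control limits, set per campaign, cut at about 38% in these data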;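 also: 0% = DMSO wells and 100% = medium only without gametocytes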
Bim-Mcl-1: disrupts Bim peptide binding to human Mcl-1. inhibition, % at 10 µM. Bead-based flow cytometry, Bim peptide-Mcl-1 binding. Q07820. actives 0.1% (n = 190,000). AID 1009; in the data active = inhibition above about 40%;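 also: 0% = no compound tracer wells and 100% = peptide blocker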
14-3-3 Bad inh: disrupts binding of bovine 14-3-3 zeta to phospho-Bad peptide. AID 781. inhibition, % at 21.7 µM. TR-FRET 14-3-3zeta/Dy647-pBad peptide displacement, 1 h. P63103. actives 0.71% (n = 220,000);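 active = inhibition above about 70%, limit read from the data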;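 also: 0% = full 14-3-3 plus peptide FRET controls and 100% = background without 14-3-3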
Target sequence (P63103 whole entry, looked up): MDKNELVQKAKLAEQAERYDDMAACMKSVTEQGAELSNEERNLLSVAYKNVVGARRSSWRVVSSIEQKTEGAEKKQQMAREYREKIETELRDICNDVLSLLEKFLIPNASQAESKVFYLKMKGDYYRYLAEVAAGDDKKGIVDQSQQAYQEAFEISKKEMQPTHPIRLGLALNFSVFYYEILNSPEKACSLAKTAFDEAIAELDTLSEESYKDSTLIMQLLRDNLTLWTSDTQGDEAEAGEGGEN
Mcl1 Bid PPI: disrupts binding of human Mcl-1 to Bid peptide; inhibition, % at 21.7 µM; TR-FRET Mcl-1/Bid-Dy647 peptide binding, 1536-well; actives 0.97% (n = 220,000); Q07820;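 active = compounds that cut the binding signal by more than half at the single screening dose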;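 also: His-tagged Mcl-1 with europium anti-His antibody binding Bid BH3 peptide; 0% = Mcl-1 plus peptide wells and 100% = peptide-only wells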
Mcl1-Noxa inh: disrupts binding of human Mcl-1 to Noxa peptide. inhibition, % at 21.7 µM. TR-FRET Mcl-1/Noxa peptide binding, 2 h. actives 1.5% (n = 220,000). Q07820. AID 1022;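 active = compounds that cut the protein-peptide binding signal by more than 50% relative to plate controls in a single-dose test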;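 also: His-tagged Mcl-1 with rhodamine Noxa BH3 peptide and terbium anti-His antibody; 0% = Mcl-1 plus Noxa peptide wells and 100% = peptide-only wells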
* hit, by the source's call; . = no result shown; [ ] = another dose, or the depositor's remark.

SMILES	eIF4E-4G inh	Pf gamet viab	Bim-Mcl-1	14-3-3 Bad inh	Mcl1 Bid PPI	Mcl1-Noxa inh
Nc1nc2c(c(=O)[nH]1)C(c1cccc3ccccc13)C1=C(N2)c2ccccc2C1=O (configuration not stated)	1.8	-5.4	4.0	3.6	13.9	94.1*
CCOC(=O)c1ccc(NS(=O)(=O)c2c(N)[nH]c(=O)[nH]c2=O)cc1	.	-24.0	.	.	.	.
CCS(=O)(=O)c1ccc(N)cc1	0.3	-20.4	-3.0	10.9	21.7	19.5
CCC(=O)NC(=S)Nc1ccc(NC(=O)c2cc3ccccc3o2)c(OC)c1	10.3	-18.5	-2.0	51.5	63.5*	30.9
CS(=O)(=O)C1=NSC2=NC(=O)/C(=C\c3cccn3-c3ccccc3Cl)C(=N)N21	16.3	1.3	1.0	3.8	-8.5	88.9*
CCc1nnc(NC(=O)c2ccc(-c3ccc([N+](=O)[O-])cc3Cl)o2)s1	9.4	10.1	0.0	49.9	66.2*	59.3*
O=C(Nc1cccc(-c2cn3ccccc3n2)c1)c1cc2ccccc2oc1=O	-76.4	.	2.0	63.8	59.7*	59.2*
COc1ccc(NC(=O)c2[nH]ncc2[N+](=O)[O-])cc1	-3.8	7.3	1.0	-11.1	80.2*	4.9
COc1ccc(-c2cc(=O)oc3cc(OCC(=O)c4cccc([N+](=O)[O-])c4)ccc23)cc1	23.9	-6.3	2.0	70.5*[fluorescence artefact?]	50.1	45.7
COCCNC(=O)CN1CCN(C(c2ccccc2)c2ccccc2)CC1	4.8	.	-5.0	87.9*	45.1	4.1
O=c1c(-c2c(O)cc(O)c3c(=O)cc(-c4ccc(O)cc4)oc23)c(-c2ccc(O)cc2)oc2cc(O)cc(O)c12	2.4	.	.	17.5	-60.0	102.9*
C=CCOc1c2ccc(C(=O)NCc3ccccc3OC)cc2nn1C	-4.3	3.9	0.0	-1.4	63.6*	9.9
O=C(Cc1cccs1)N/N=C/C=C/c1ccco1	2.5	.	-3.0	-2.2	-30.4	70.3*
COc1ccccc1NC(=O)CCCCCN1C(=O)c2cccc([N+](=O)[O-])c2C1=O	.	-2.6	.	.	.	.
CCCCn1c2c(c(=O)n(C)c1=O)C(CC(=O)OCC(=O)Nc1cccc(C(F)(F)F)c1)C(=O)N2 (configuration not stated)	4.5	16.0	-3.0	9.1	-29.7	30.9
Cc1cc(C)n2nc3nc(N4CCCCC4)nc(-c4ccco4)c3c2n1	2.8	.	1.0	0.6	-23.2	66.5*
OC(COCC1COc2ccccc2O1)CN1CCc2ccccc2C1 (configuration not stated)	-2.1	9.6	3.0	13.5	12.1	12.3
COc1cccc(NC2=NCC(=O)N2Cc2cccs2)c1	0.0	4.4	-3.0	71.2*	17.0	14.8
O=c1oc(-c2ccco2)nc2ccccc12	2.0	.	-3.0	-15.1	4.7	28.9
Cc1ccc(NC(=O)c2cc(N3C(=O)CCC3=O)ccc2N2CCOCC2)cc1	-0.6	-7.1	0.0	-7.1	-4.3	2.2
COc1ccc2c(C)cc(SCC(=O)Nc3nsc(-c4ccc(C)cc4)n3)nc2c1	1.8	.	-3.0	7.0	3.1	-18.3
COc1ccc(S(=O)(=O)N2CCCC(C(=O)NCc3ccc4c(c3)OCO4)C2)cc1 (configuration not stated)	-1.7	-12.3	.	3.4	-24.1	11.1
C/C(=N\Nc1ccc(C(F)(F)F)cn1)c1ccncc1	-1.3	-5.2	-2.0	-6.0	-12.0	-20.9
CCn1c(SCc2nc3sc(C(=O)O)c(C)c3c(=O)[nH]2)nc2ccccc21	30.0	.	2.0	54.1	11.2	77.1*
O=c1c2ccccc2nc(/C=C/c2ccccc2)n1CCc1ccccc1	1.6	13.7	-4.0	0.5	12.2	5.2
SMILES	eIF4E-4G inh	Pf gamet viab	Bim-Mcl-1	14-3-3 Bad inh	Mcl1 Bid PPI	Mcl1-Noxa inh
O=C1/C(=C\c2ccc(O)cc2)SC(=S)N1/N=C/c1ccc(O)cc1	0.4	14.6	.	15.0	24.0	78.7*
CC(=O)NN1C(=O)/C(=C\c2ccc(O)cc2)SC1=S	1.5	.	0.0	-13.2	-65.7	-15.6
CCOC(=O)C1CC(C)=C(C)CC1C(=O)O (configuration not stated)	-0.4	.	.	-5.0	-15.4	-2.5
Oc1c(Cl)cc(Cl)cc1Sc1cc(Cl)cc(Cl)c1O	22.8	.	1.0	78.6*	98.7*	117.1*
O=C(CC(C(=O)O)c1c[nH]c2ccccc12)c1ccccc1 (configuration not stated)	4.8	2.3	-2.0	2.2	81.7*	21.5
C=CCn1c(=NC(=O)c2ccc(S(=O)(=O)N3CCCc4ccccc43)cc2)sc2cc(S(N)(=O)=O)ccc21	7.5	-9.5	-4.0	-2.0	-1.1	54.5*

Source: PubChem BioAssay (several laboratories)
